Drawing on the supplement of paper PMC9177965, this text covers cell viability activity for 38 molecules.

Several values for one entry are separate records, joined by “and”; a condition that tells them apart may be missing. Identical values can stand only once.

The test relates to HT29 sg-Ctrl (RNF43 wildtype). Briefly: cell viability activity relative to DMSO (negative = inhibition); higher = more viable cells (less growth inhibition). Conditions: 5 µM; 96 h. Here is the method:
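Broad Repurposing Library primary screen at a single dose of 5 uM. HT29 sg-Ctrl and HT29 RNF43 G659fs CRISPR-edited isogenic cells were seeded at 2500 cells/well in 384-well plates in duplicate and treated for 96 h. Viability was read by CellTiter-Glo and reported as % activity relative to DMSO, with MG132 as the positive control (negative = growth inhibition).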
Take `Cc1ccccc1N(C)C(=O)c1ccc([S+]([O-])c2nccs2)c([N+](=O)[O-])c1` (stereo not drawn): the cell viability activity was -22.7%. In the case of `COc1cccc2c1C(=O)c1c(O)c3c(c(O)c1C2=O)C[C@@](O)(C(C)=O)C[C@@H]3O[C@H]1C[C@H](N)[C@H](O)[C@H](C)O1`, the cell viability activity is -96.9% and -95.8% and -96%. Take `O=C(O)c1ccccc1-c1c2cc(I)c(=O)c(I)c-2oc2c(I)c(O)c(I)cc12`: the cell viability activity is -16.3%. For `COc1ccc2c(c1)c(C1=C(c3c[nH]c4ccccc34)C(=O)NC1=O)cn2CCCN(C)C` the value was -88.9%. For `CCN(CC)Cc1ccc2cc(COC(=O)Nc3ccc(C(=O)NO)cc3)ccc2c1`, the cell viability activity is -84.2%. `CC(C)/N=c1\cc2n(-c3ccc(Cl)cc3)c3ccccc3nc-2cc1Nc1ccc(Cl)cc1`: the cell viability activity is -75.7%.

With `N#CC1(c2ccc(NC(=O)c3cccnc3NCc3ccncc3)cc2)CCCC1`, the cell viability activity is -22.7%. For the molecule `O=C(NOC[C@H](O)CO)c1ccc(F)c(F)c1Nc1ccc(I)cc1F`, the cell viability activity was -85%. In the case of `COc1cc([C@@H]2c3cc4c(cc3[C@@H](O[C@@H]3O[C@@H]5CO[C@@H](c6cccs6)O[C@H]5[C@H](O)[C@H]3O)[C@H]3COC(=O)[C@H]23)OCO4)cc(OC)c1O`, the cell viability activity was -90.9% and -80.9%.

As for `O=C(CCCCCCC(=O)Nc1cccnc1)NO`, the cell viability activity is -42.7%. `C[C@H](Nc1ncnc2nc[nH]c12)c1cc2cccc(Cl)c2c(=O)n1-c1ccccc1`: the cell viability activity is -24.3%. Consider `CN1CC[C@H](c2c(O)cc(O)c3c(=O)cc(-c4ccccc4Cl)oc23)[C@H](O)C1`, for which the cell viability activity was -87.7%. For the molecule `Cc1cnc(Nc2ccc(F)cc2Cl)nc1-c1c[nH]c(C(=O)N[C@H](CO)c2cccc(Cl)c2)c1`, the cell viability activity is -76%. Take `CN(C)Cc1c(C(=O)NCCOc2ccc(C(=O)NO)cc2)oc2ccccc12`: the cell viability activity was -85.2%. On to `CN[C@@H](C)C(=O)N[C@H](C(=O)N1CCC[C@H]1C(=O)N[C@H]1c2ccccc2C[C@H]1OCC#CC#CCO[C@@H]1Cc2ccccc2[C@@H]1NC(=O)[C@@H]1CCCN1C(=O)[C@@H](NC(=O)[C@H](C)NC)C1CCCCC1)C1CCCCC1`, for which the cell viability activity is -77.2%. `O=C(NC1CCN(CCCCC2(C(=O)NCC(F)(F)F)c3ccccc3-c3ccccc32)CC1)c1ccccc1-c1ccc(C(F)(F)F)cc1`: the cell viability activity was -92.3%.

Regarding `CCC[C@H](NC(=O)/C(C#N)=C/c1cccc(Br)n1)c1ccccc1`, the cell viability activity was -92.4%. Under `COc1cc(OC)c(/C=C/S(=O)(=O)Cc2ccc(OC)c(OP(=O)(O)O)c2)c(OC)c1` stands -12.1%; under `O=C(c1cn(Cc2cncn2Cc2ccc(Br)cc2)cc1-c1cccc2ccccc12)N1CCOCC1`, -38.5%. On to `OCCN1CCN(CCCN2c3ccccc3Sc3ccc(Cl)cc32)CC1`, for which the cell viability activity is -90.5%.

With `COc1cccc(Nc2ncnn3ccc(CN4CC[C@@H](N)[C@H](O)C4)c23)c1`, the cell viability activity was -31.4%. Regarding `CCc1c(O)cc(O)c(C(=O)c2ccc(OCCN3CCOCC3)c(OC)c2)c1CC(=O)N(CCOC)CCOC`, the cell viability activity is -90%. Consider `Cc1ncc(NC(=O)c2ccc(CN3CCN(C)CC3)c(C(F)(F)F)c2)cc1Nc1nccc(-c2cccnc2)n1`, for which the cell viability activity was -49%.

Take `CCCCCCCC(=O)N[C@H](CN1CCCC1)[C@H](O)c1ccc2c(c1)OCCO2`: the cell viability activity was -40.4%. Regarding `COc1cc(OCc2cccc(-c3ccccc3)c2C)cc(OC)c1CN1CCCC[C@H]1C(=O)O`, the cell viability activity is -3.46%. Regarding `CC[C@@H](C(=O)[C@@H](C)[C@@H](O)[C@H](C)CCc1ccc(C)c(O)c1C(=O)O)[C@H]1O[C@](CC)([C@H]2CC[C@](O)(CC)[C@H](C)O2)C[C@@H]1C`, the cell viability activity was -42.9%.

For `Clc1ccc(CSC(Cn2ccnc2)c2ccc(Cl)cc2Cl)cc1` (stereo not drawn), the cell viability activity was -29%.

On to `Cc1cn([C@H]2C[C@H](N=[N+]=[N-])[C@@H](CO)O2)c(=O)[nH]c1=O`, for which the cell viability activity is -2.51%. For `COc1cc2c(cc1OC)-c1cc3nc4ccccc4nc3n1C(C)(C)C2`, the cell viability activity was -78.1%. With `CCN(CC)CCOCCOC(=O)C(CC)(CC)c1ccccc1`, the cell viability activity was -61.1%. For the molecule `O=C(O)c1ccc[n+]([O-])c1`, the cell viability activity is -67.1%. Consider `COc1ccc(-c2ccc3c(N4CCOC[C@@H]4C)nc(N4CCOC[C@@H]4C)nc3n2)cc1CO`, for which the cell viability activity is -55.9%. For the molecule `CN1CCN(c2ccc3nc(-c4c(N)c5c(F)cccc5[nH]c4=O)[nH]c3c2)CC1`, the cell viability activity was -77.6%.

With `O=C(/C=C\n1cnc(-c2cc(C(F)(F)F)cc(C(F)(F)F)c2)n1)NNc1cnccn1`, the cell viability activity is -69.8%. For `C/C(=N/Nc1nnc2c(n1)[nH]c1c(C)cccc12)c1ccccn1` the value was -86.8%. With `CC1(C)CC[C@]2(C(=O)O)CC[C@]3(C)[C@H](C(=O)C=C4[C@@]5(C)C=C(C#N)C(=O)C(C)(C)[C@@H]5CC[C@]43C)[C@@H]2C1`, the cell viability activity was -82.9%. For `CC(C)c1cc(C(=O)N2Cc3ccc(CN4CCN(C)CC4)cc3C2)c(O)cc1O` the value was -88.3%; for `Cc1nc(N)sc1-c1ccnc(Nc2ccc(N3CCOCC3)cc2)n1`, -59.8%.
